Experiment in all cases: DAPPL (digital affinity profiling via proximity ligation, sequencing); 10 mM Tris-HCl pH 7.5, 50 mM NaCl, 1 mM DTT, 4% glycerol, room temperature, 30 min; GST-TFs on glutathione beads, 16-mer random dsDNA library, 0.1% formaldehyde crosslink after washing; high values mean tight binding
One experiment deals with T1, FEV (Homo sapiens, UniProt Q99581 1-238).
T1 sequence: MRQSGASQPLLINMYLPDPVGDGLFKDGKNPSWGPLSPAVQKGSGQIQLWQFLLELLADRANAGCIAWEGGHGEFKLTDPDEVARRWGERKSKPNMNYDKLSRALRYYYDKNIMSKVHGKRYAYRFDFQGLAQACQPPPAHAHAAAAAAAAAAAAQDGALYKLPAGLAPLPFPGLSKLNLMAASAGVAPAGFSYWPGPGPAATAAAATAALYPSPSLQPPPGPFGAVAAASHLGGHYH
As to conditions: protein: recombinant; tags: N-terminal GST; dsDNA, one strand shown. Put shortly:
(§1)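 Binding signal is each hexamer's read frequency for a factor divided by its frequency in the tag-only sample. The factors were GST-fused human transcription factors from yeast, captured on glutathione beads, DNA-barcoded and pooled with that sample. Pools were incubated with 200 nmole of a random double-stranded 16-mer DNA library in Tris/NaCl/DTT/glycerol buffer at room temperature for 30 min, then washed, crosslinked with 0.1% formaldehyde, proximity-ligated with BsaI/T4 ligase (1 h, 37 °C), PCR-amplified and sequenced on an Illumina NextSeq500.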

For a further experiment, the target named is ETV5 (Homo sapiens, UniProt P41161 1-510). As to conditions: protein: recombinant; tags: N-terminal GST; dsDNA, one strand shown. The method, boiled down:
as §1

The target of the next experiment is HSF1 (Homo sapiens, UniProt Q00613 1-529). The following applies: protein: recombinant; tags: N-terminal GST; chain copies: 3; dsDNA, one strand shown. The method, boiled down:
as §1

The target in another experiment is T2, SPIC (Homo sapiens, UniProt Q8N5J4 1-248).
T2 sequence: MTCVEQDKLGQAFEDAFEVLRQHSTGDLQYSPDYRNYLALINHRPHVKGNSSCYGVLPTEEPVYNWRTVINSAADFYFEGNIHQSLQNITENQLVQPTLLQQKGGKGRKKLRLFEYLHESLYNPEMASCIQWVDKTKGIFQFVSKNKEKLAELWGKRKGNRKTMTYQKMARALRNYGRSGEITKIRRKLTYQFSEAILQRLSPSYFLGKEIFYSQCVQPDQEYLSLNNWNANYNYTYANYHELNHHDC
As to conditions: protein: recombinant; tags: N-terminal GST; dsDNA, one strand shown. Put shortly: as §1

Another experiment addresses ELF4 (Homo sapiens, UniProt Q99607 1-663). The following applies: protein: recombinant; tags: N-terminal GST; dsDNA, one strand shown. The method, boiled down:
as §1

The next experiment has as its target T3, ELK4 (Homo sapiens, UniProt P28324-2 1-405).
T3 sequence: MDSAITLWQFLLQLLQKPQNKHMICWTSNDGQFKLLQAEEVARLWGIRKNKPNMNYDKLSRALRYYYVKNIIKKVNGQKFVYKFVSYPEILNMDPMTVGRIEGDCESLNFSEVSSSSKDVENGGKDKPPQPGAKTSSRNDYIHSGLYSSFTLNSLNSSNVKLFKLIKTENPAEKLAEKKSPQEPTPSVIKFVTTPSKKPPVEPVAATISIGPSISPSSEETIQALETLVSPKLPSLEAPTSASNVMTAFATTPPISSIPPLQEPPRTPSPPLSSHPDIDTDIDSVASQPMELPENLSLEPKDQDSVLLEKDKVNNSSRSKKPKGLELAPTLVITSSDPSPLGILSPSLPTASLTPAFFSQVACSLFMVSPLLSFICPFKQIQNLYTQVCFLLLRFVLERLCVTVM
As to conditions: protein: recombinant; tags: N-terminal GST; dsDNA, one strand shown. Put shortly:
as §1

In another experiment the target is T4, ETV2 (Homo sapiens, UniProt O00321 1-342).
T4 sequence: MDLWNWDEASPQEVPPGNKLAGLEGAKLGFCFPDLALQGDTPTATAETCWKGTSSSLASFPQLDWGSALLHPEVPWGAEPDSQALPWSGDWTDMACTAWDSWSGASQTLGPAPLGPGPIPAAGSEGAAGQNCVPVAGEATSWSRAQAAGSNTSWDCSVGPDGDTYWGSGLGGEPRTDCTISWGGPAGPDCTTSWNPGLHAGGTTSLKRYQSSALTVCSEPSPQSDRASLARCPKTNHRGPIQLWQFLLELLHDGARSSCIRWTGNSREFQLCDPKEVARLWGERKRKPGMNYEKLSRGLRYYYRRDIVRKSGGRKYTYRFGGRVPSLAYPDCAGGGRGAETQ
The following applies: protein: recombinant; tags: N-terminal GST; dsDNA, one strand shown. The method, boiled down:
as §1

The next experiment concerns the target T5, ELF3 (Homo sapiens, UniProt P78545 1-371).
T5 sequence: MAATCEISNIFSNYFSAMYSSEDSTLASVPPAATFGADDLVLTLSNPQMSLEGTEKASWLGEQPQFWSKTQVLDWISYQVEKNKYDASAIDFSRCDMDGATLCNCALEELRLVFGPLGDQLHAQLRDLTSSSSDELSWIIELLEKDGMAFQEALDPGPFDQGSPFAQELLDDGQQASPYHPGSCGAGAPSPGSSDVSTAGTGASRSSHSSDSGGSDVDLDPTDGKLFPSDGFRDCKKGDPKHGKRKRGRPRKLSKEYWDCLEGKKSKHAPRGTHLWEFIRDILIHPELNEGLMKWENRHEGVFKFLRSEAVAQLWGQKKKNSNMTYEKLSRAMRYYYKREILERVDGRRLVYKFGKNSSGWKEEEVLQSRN
As to conditions: protein: recombinant; tags: N-terminal GST; dsDNA, one strand shown. Put shortly:
as §1

In a further experiment the target is CRX (Homo sapiens, UniProt O43186 1-299). As to conditions: protein: recombinant; tags: N-terminal GST; dsDNA, one strand shown. The method, boiled down: as §1
Another experiment has as its target ETV1 (Homo sapiens, UniProt P50549 1-477). As to conditions: protein: recombinant; tags: N-terminal GST; dsDNA, one strand shown. The method, boiled down:
as §1

A further experiment deals with T6, ERF (Homo sapiens, UniProt P50548 1-548).
T6 sequence: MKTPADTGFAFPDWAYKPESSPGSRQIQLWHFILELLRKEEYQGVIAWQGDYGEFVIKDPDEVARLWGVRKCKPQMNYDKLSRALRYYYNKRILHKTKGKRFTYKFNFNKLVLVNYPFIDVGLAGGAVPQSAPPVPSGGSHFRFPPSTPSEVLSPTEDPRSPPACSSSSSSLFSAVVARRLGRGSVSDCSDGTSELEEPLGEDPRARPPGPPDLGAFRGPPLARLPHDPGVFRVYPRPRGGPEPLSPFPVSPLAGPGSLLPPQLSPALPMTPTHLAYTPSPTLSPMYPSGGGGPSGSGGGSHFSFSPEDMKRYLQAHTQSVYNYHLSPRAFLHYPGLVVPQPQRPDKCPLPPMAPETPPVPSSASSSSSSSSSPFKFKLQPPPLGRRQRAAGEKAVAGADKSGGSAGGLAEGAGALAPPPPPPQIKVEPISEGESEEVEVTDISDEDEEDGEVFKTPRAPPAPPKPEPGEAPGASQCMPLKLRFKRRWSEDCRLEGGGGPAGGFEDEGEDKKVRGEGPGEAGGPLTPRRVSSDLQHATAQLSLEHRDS
As to conditions: protein: recombinant; tags: N-terminal GST; dsDNA, one strand shown. Put shortly: as §1

For a further experiment, the target named is T7, ETV3L (Homo sapiens, UniProt Q6ZN32 1-361).
T7 sequence: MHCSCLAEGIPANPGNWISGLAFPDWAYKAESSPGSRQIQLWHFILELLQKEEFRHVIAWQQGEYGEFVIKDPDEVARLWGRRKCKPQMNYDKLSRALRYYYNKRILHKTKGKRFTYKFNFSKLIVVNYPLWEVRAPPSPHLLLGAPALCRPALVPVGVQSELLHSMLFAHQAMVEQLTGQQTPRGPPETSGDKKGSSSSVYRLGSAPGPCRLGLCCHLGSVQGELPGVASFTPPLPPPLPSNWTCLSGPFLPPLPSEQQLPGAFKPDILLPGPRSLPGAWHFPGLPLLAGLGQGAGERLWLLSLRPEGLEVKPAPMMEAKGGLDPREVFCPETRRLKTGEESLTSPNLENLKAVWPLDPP
As to conditions: protein: recombinant; tags: N-terminal GST; dsDNA, one strand shown. Put shortly:
as §1

A further experiment concerns the target T8, ETS2 (Homo sapiens, UniProt P15036 1-469).
T8 sequence: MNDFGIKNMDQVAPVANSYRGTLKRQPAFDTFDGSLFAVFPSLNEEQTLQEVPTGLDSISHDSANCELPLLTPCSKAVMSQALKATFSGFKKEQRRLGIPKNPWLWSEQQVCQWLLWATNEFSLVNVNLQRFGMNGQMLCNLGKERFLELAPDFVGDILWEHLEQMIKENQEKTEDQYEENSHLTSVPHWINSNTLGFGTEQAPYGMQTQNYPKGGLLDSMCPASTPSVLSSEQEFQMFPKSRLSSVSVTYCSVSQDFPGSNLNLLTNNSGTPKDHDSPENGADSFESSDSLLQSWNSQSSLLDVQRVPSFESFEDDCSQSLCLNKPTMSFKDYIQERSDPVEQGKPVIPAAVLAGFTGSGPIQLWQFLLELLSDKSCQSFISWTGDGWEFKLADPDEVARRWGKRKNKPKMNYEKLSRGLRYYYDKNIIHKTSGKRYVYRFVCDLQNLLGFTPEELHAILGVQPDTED
The following applies: protein: recombinant; tags: N-terminal GST; dsDNA, one strand shown. Put shortly:
as §1

In the next experiment the target is T9, SPDEF (Homo sapiens, UniProt O95238 1-335).
T9 sequence: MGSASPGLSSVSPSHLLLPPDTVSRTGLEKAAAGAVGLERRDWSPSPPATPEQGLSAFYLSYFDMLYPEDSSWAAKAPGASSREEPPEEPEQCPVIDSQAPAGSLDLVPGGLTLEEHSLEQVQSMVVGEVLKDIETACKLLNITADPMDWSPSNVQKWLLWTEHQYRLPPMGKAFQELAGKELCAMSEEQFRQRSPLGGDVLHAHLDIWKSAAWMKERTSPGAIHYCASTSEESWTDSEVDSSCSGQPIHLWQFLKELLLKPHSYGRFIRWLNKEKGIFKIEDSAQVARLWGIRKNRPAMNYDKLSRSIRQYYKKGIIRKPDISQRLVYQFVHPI
As to conditions: protein: recombinant; tags: N-terminal GST; dsDNA, one strand shown. Put shortly: as §1

Another experiment deals with T10, ETV7 (Homo sapiens, UniProt Q9Y603 1-341).
T10 sequence: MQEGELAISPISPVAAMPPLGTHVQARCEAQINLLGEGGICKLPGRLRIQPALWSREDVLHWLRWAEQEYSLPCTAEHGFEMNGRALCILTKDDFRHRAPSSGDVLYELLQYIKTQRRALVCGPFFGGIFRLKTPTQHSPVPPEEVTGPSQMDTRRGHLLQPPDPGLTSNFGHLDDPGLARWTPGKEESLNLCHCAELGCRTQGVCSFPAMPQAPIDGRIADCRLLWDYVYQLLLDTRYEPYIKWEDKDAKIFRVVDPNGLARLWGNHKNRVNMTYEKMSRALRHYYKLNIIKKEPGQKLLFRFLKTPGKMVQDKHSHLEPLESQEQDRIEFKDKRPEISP
The following applies: protein: recombinant; tags: N-terminal GST; dsDNA, one strand shown. The method, boiled down: as §1

Another experiment concerns the target T11, ELF5 (Homo sapiens, UniProt Q9UKW6-2 1-255).
T11 sequence: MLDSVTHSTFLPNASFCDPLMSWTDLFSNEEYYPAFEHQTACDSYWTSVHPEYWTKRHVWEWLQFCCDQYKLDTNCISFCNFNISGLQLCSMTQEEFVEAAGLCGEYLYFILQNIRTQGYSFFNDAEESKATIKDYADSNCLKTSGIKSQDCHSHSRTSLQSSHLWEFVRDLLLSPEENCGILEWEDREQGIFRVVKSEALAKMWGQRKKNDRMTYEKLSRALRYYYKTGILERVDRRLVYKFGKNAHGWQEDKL
The following applies: protein: recombinant; tags: N-terminal GST; dsDNA, one strand shown. The method, boiled down: as §1

The next experiment addresses T12, ETV3 (Homo sapiens, UniProt P41162-2 1-143).
T12 sequence: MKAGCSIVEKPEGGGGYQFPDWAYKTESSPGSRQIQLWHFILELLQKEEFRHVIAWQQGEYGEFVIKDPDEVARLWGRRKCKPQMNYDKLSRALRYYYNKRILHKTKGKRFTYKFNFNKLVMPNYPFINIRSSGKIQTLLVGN
The following applies: protein: recombinant; tags: N-terminal GST; dsDNA, one strand shown. Put shortly: as §1

The target of a further experiment is ETV6 (Homo sapiens, UniProt P41212 1-452). As to conditions: protein: recombinant; tags: N-terminal GST; dsDNA, one strand shown. The method, boiled down: as §1
ETV6, sequence (P41212 whole entry): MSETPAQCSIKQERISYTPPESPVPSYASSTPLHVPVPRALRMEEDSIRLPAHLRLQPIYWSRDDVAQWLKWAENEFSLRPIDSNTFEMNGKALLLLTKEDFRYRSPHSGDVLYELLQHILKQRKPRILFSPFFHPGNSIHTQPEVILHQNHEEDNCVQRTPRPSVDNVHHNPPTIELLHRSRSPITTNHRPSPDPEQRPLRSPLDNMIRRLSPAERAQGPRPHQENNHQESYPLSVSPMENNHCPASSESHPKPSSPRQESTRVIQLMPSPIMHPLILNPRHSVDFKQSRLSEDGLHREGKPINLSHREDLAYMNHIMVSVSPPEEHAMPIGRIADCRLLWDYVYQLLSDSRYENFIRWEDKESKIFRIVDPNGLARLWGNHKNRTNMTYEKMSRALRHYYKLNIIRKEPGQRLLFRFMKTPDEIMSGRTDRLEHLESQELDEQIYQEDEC

ELF4, sequence (Q99607 whole entry): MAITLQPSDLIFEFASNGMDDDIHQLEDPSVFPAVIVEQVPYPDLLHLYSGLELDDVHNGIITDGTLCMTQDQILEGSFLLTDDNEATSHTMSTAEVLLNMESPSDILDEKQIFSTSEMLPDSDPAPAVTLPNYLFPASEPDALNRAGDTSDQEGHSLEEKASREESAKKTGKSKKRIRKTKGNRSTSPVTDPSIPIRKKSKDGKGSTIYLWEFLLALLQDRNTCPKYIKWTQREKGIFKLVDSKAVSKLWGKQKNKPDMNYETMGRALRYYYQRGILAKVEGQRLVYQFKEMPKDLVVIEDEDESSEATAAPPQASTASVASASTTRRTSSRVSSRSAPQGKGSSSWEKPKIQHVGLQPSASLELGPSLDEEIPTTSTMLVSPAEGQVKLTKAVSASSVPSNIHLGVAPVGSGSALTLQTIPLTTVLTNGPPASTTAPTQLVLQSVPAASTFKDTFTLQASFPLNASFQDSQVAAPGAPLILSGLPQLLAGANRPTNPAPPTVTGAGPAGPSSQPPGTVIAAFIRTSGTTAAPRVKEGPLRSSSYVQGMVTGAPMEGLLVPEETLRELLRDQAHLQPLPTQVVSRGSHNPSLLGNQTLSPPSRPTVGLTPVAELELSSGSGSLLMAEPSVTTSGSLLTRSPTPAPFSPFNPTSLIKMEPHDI
ETV5, sequence (P41161 whole entry): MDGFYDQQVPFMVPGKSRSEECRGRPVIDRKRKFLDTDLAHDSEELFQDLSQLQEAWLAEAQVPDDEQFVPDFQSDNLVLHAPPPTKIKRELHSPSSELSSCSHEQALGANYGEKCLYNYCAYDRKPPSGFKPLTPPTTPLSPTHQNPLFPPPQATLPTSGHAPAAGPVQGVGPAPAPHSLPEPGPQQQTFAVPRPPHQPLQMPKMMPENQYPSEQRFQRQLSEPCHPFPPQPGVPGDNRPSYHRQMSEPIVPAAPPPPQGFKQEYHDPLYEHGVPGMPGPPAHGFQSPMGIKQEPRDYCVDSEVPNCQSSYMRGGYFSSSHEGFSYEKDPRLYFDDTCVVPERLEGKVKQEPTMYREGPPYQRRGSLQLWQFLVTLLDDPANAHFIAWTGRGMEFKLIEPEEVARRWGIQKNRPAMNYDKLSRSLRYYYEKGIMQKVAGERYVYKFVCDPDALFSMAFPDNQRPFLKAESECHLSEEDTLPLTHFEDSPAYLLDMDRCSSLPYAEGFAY
ETV1, sequence (P50549 whole entry): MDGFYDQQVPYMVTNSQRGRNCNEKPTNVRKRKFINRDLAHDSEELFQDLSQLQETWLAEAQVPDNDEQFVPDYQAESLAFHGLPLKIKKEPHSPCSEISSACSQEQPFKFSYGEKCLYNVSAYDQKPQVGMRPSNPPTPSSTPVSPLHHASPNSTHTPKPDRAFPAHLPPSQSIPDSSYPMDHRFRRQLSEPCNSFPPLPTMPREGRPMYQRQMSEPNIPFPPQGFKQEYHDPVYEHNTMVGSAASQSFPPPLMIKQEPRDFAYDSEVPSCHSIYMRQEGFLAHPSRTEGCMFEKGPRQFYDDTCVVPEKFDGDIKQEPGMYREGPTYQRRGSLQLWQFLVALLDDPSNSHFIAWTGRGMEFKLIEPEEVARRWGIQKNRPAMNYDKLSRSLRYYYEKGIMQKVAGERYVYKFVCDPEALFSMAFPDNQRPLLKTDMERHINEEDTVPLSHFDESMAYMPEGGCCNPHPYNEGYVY
CRX, sequence (O43186 whole entry): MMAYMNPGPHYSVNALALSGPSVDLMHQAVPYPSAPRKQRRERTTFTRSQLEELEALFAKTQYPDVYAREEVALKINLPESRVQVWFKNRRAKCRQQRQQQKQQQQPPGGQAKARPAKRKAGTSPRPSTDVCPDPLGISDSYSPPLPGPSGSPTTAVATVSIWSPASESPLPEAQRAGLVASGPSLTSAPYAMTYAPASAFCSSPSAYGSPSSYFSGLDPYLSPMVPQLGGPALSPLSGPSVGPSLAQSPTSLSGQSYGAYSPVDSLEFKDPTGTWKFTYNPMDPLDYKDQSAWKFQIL
HSF1, sequence (Q00613 whole entry): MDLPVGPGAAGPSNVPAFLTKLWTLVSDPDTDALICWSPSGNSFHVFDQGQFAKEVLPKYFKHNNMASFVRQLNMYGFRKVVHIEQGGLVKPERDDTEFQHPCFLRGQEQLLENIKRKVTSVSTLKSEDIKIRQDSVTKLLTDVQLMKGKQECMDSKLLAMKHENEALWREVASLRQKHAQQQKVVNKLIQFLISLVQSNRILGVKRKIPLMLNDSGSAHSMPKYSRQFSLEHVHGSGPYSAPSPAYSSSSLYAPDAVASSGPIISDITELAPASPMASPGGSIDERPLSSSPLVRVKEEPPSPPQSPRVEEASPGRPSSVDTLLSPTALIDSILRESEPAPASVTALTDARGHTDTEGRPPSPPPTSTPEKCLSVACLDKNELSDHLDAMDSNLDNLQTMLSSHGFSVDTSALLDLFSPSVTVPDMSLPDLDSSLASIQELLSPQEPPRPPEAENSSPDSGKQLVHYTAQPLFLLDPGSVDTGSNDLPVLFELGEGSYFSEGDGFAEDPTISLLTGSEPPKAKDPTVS

Regarding ATTTCC, the binding signal was 6.05 fold enrichment (6-mer frequency, TF over GST control) with FEV; 4.48 fold enrichment (6-mer frequency, TF over GST control) with ETV5; 1.66 fold enrichment (6-mer frequency, TF over GST control) with HSF1; 4.21 fold enrichment (6-mer frequency, TF over GST control) with SPIC; 3.62 fold enrichment (6-mer frequency, TF over GST control) with ELF4; 3.35 fold enrichment (6-mer frequency, TF over GST control) with ELK4. Moreover, the binding signal in the experiment with ETV2 is 4 fold enrichment (6-mer frequency, TF over GST control); with ELF3, 3.48 fold enrichment (6-mer frequency, TF over GST control); in the experiment with CRX, 1.5 fold enrichment (6-mer frequency, TF over GST control); in the experiment with ETV1, 4.04 fold enrichment (6-mer frequency, TF over GST control); in the experiment with ERF, 3.64 fold enrichment (6-mer frequency, TF over GST control); in the experiment with ETV3L, 3.98 fold enrichment (6-mer frequency, TF over GST control). Further, the binding signal in the experiment with ETS2 is 4.24 fold enrichment (6-mer frequency, TF over GST control); in the experiment with SPDEF, 3.68 fold enrichment (6-mer frequency, TF over GST control); with ETV7, 3.78 fold enrichment (6-mer frequency, TF over GST control); with ELF5, 6.17 fold enrichment (6-mer frequency, TF over GST control); with ETV3, 4.45 fold enrichment (6-mer frequency, TF over GST control); with ETV6 it was 4.99 fold enrichment (6-mer frequency, TF over GST control).

These data come from publication PMC7862700, “An all-to-all approach to the identification of sequence-specific readers for epigenetic DNA modifications on cytosine”.
